What follows are molecules tested against Death-associated protein kinase 1 (Homo sapiens) (UniProt P53355). Settings: at 1 µM.
Death-associated protein kinase 1 (Homo sapiens), sequence (P53355 whole entry, looked up): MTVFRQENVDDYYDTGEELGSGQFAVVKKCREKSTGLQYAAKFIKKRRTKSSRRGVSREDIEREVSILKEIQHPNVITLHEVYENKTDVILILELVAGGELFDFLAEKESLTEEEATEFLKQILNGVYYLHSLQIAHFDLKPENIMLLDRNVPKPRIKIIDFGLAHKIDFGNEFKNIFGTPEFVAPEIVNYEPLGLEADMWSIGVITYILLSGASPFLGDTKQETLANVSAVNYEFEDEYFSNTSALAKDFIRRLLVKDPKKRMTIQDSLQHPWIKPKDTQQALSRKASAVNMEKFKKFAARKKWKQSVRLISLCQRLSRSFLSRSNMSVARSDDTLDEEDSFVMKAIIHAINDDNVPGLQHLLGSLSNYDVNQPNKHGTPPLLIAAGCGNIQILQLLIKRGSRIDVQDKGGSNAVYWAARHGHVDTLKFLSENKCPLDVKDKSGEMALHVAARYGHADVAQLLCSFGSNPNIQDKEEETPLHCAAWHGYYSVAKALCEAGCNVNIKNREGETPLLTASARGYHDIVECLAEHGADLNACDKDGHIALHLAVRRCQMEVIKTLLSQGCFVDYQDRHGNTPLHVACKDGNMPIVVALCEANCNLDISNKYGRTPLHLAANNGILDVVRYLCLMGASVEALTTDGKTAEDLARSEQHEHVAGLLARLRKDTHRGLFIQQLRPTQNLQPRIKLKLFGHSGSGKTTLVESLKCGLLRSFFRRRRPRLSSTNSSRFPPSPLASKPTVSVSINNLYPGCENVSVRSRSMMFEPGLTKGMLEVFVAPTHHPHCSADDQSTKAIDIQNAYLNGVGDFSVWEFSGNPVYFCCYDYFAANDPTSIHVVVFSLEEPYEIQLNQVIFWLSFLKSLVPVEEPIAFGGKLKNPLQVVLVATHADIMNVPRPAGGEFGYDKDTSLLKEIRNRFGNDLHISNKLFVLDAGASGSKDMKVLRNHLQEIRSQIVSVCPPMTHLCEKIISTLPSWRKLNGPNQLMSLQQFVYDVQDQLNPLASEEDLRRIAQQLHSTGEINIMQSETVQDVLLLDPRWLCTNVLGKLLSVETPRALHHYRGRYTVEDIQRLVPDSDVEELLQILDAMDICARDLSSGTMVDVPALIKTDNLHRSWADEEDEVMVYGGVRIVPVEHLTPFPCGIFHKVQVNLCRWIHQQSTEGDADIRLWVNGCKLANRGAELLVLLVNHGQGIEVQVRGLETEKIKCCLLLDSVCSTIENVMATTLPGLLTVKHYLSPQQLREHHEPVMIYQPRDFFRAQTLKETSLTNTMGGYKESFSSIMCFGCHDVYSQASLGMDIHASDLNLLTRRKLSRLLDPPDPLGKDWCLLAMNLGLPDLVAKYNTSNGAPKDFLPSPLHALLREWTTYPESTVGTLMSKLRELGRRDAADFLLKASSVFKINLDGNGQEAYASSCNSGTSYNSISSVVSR

Compound	residual activity [%]
c1ccc2c(-c3ccncc3)c[nH]c2c1	85
O=C(NC(NC(=S)Nc1ccc(F)c([N+](=O)[O-])c1)C(Cl)(Cl)Cl)C(c1ccccc1)c1ccccc1 (stereo unspecified)	90
Cc1cccc(-c2[nH]c(C(C)(C)C)nc2-c2ccc3c(c2)OCO3)n1	79
Nc1ncnc2c1c(-c1ccc(Oc3ccccc3)cc1)cn2C1CCCC1	91
CSc1nc(-c2ccc(F)cc2)c(-c2ccnc(NC(C)c3ccccc3)c2)[nH]1 (stereo unspecified)	91
CC(C)c1nn(-c2c(Cl)cccc2Cl)c2nc(Cc3ccc(OCCO)cc3)[nH]c(=O)c12	94
COc1cc2ncnc(Nc3ccc(NC(=O)c4ccccc4)cc3)c2cc1OC	95
Oc1c2ccccc2c2c3c(cccc13)N=N2	91
Nc1cccc(-c2cc3c(Oc4cccc(O)c4)ncnc3[nH]2)c1	89
COc1cc2ncnc(Nc3ccc(O)c(Br)c3)c2cc1OC	88
O=[N+]([O-])c1ccc(-c2nc(-c3ccc(F)cc3)c(-c3ccncc3)[nH]2)cc1	74
Oc1ccc(Nc2nc(-c3ccc(Cl)cc3)cs2)cc1	90
O=Nc1c(-c2c(O)[nH]c3ccccc23)[nH]c2ccccc12	91
O=C(Nc1cccc(Nc2nccc(Nc3cccc(C(F)(F)F)c3)n2)c1)C1CC1	98
CC#CC(=O)Nc1cc2c(Nc3ccc(F)c(Cl)c3)ncnc2cn1	88
O=C1Nc2cc(Br)ccc2/C1=C1/Nc2ccccc2/C1=N\O	80

Compound	residual activity [%]
Cc1cncc2cccc(S(=O)(=O)N3CCCN(C(=O)CN)C[C@H]3C)c12	88
CCOc1cc2ncnc(Nc3cccc(Br)c3)c2cc1OCC	83
c1ccc(-c2n[nH]cc2-c2ccnc3ccccc23)nc1	91
O=C1NC(=O)c2c1c1c3ccccc3[nH]c1n1cncc21	57
Oc1n[nH]c2nnc(-c3c(-c4ccccc4)nn4ccccc34)cc12	52
CCCC(=O)Oc1ccc2[nH]c(C(=O)c3cc4ccccc4[nH]3)cc2c1	83
Nc1ncnc2[nH]nc(Nc3ccc(F)cc3)c12	102
O=C(c1ccccc1)c1ccc(N2CCOCC2)cc1O	97
COc1ccc(S(=O)(=O)N(CCO)c2ccccc2CN(C)C/C=C/c2ccc(Cl)cc2)cc1	86
O=C1NC(=O)c2cc(Nc3ccc(F)cc3)c(Nc3ccc(F)cc3)cc21	87
COc1ccc(Cl)cc1NC(=O)Nc1cc(C)nc2ccccc12	94
Cn1nc2c3c(cccc31)C(=O)c1ccccc1-2	85
CCN(CC)CCNC(=O)c1c(C)[nH]c(/C=C2\C(=O)Nc3ccc(Cl)cc32)c1C	75
N#Cc1cnc2cnc(NCc3cccnc3)cc2c1Nc1ccc(F)c(Cl)c1	69
Cc1ccc(S(=O)(=O)/C=C/C#N)cc1	88

Reference: ChEMBL document CHEMBL2218924, “A broad activity screen in support of a chemogenomic map for kinase signalling research and drug discovery” (Biochem J, 2013)
